Data on 16 molecules can be found in PubChem BioAssay (NCATS).

The nature of assay [1]: Cell Viability - LYMP1-003 - Assay at 40 hr (AID 964). Note: nearly all actives have a fitted effect of over 60% in size. In a few lines:
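LYMP1-003 lymphoblastoid cells, 2500/well; 5 hr preincubation, 40 hr compound exposure, 37 C; CellTiter-Glo 30 min RT; luminescence; Hill-fit AC50. Positive control tetraoctylammonium bromide.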

A short description of assay [2]: Cell Viability - LYMP2-003 (AID 965).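 Note: cells exposed to compounds for 24 h before reading; nearly all actives have a fitted effect of over 50% in size.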 An outline of the steps:
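Human lymphoblastoid LYMP2-003 cells, 2500/well, exposed to compounds for 24 h at 37 C in complete medium. Viability read as intracellular ATP by CellTiter-Glo luminescence; AC50 from Hill-equation fits of qHTS concentration-response data.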

A short description of assay [3]: Cell Viability - LYMP2-004 (AID 966). Note: nearly all actives have a fitted effect of over 65% in size. An outline of the steps: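 Luminescent ATP read-out (CellTiter-Glo, 30 min RT) after 24 hr compound exposure at 37 C; 2500 lymphoblastoid cells/well, complete medium. Decrease in ATP = cytotoxicity; AC50 from standard Hill model.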
Assay [4] is described as follows: Cell Viability - LYMP2-005 (AID 967). In a few lines:
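Human lymphoblastoid LYMP2-005 cells, 2,500 per well in complete medium, rested 5 h at 37C then compound-treated 24 h at 37C. Intracellular ATP read by CellTiter-Glo luminescence after 30 min at room temperature; AC50 from Hill-equation fits of concentration-response data.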

The nature of assay [5]: Cell Viability - LYMP2-011 (AID 969). Note: nearly all actives have a fitted effect of over 60% in size. In a few lines:
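Luminescent ATP read-out (CellTiter-Glo, 30 min RT) after 24 hr compound exposure at 37 C in human lymphoblastoid cells, 2500 cells/well. Decreasing ATP indicates cytotoxicity; AC50 from standard Hill fit.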

The nature of assay [6]: Cell Viability - LYMP2-013 (AID 970). Note: nearly all actives have a fitted effect of over 55% in size. In a few lines:
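CellTiter-Glo luminescence (cellular ATP) read after 30 min at RT. Cells: human lymphoblastoid line, 2500/well, 24 hr compound exposure at 37 C. Tetraoctylammonium bromide positive control; AC50 via standard Hill fit of qHTS titrations.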

A short description of assay [7]: Cell Viability - LYMP2-015 (AID 971). Note: nearly all actives have a fitted effect of over 55% in size. An outline of the steps:
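qHTS cytotoxicity: 2500 cells/well, 5 hr 37 C, compound 24 hr 37 C, CellTiter-Glo 30 min RT, luminescence. Loss of ATP = toxicity; AC50 via standard Hill fit.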

A short description of assay [8]: Cell Viability - LYMP2-017 (AID 972). Note: nearly all actives have a fitted effect of over 55% in size. An outline of the steps: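 Luminescent ATP read-out (CellTiter-Glo, 30 min RT) reports viable cell number. Cells: human lymphoblastoid line, 2500 per well, 5 hr preincubation, 24 hr compound exposure at 37 C. AC50 is derived from qHTS concentration-response data using the standard Hill model.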
A short description of assay [9]: Cell Viability - LYMP2-019 (AID 973). Note: nearly all actives have a fitted effect of over 55% in size. An outline of the steps:
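qHTS, 1536-well; 2500 cells/well; 5 hr pre-incubation, 24 hr compound exposure, 37 C; CellTiter-Glo added, 30 min RT; luminescence read; AC50 via standard Hill equation.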

Assay [10] is described as follows: Cell Viability - LYMP2-021 (AID 974). An outline of the steps: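 ATP luminescence (CellTiter-Glo, 30 min RT) after 24 h compound exposure at 37 C; 2500 human lymphoblastoid cells/well, 5 h settle beforehand. Cytotoxicity = concentration-dependent ATP drop, AC50 by Hill fit.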

“And” between values parts separate entries of the source, which are not always exact repeats. Equal entries are not always repeated. Results filed as inconclusive are left out. Where a structure was tested more than once in an assay, its records may differ in their call. The source made the active and inactive calls. Calls come from the whole dose curve; as a rule, active = well fitted curve in the direction sought with a large enough effect; inconclusive = small, poorly fitted or top-dose-only effect, or another doubt; inactive = no such curve, though single readings can be large; an effect the other way counts as inactive or inconclusive.
Potency is the fitted concentration of half-maximal effect.

Take `COc1ccc2c(c1OC)C(=O)OC2C1c2cc3c(cc2CCN1C)OCO3` (centres undefined): the Potency result in [1], in assay [2], in assay [3], in assay [4], in assay [5] and in [6] was “inactive” in each case. For the same molecule, the Potency result in assay [7], in assay [8], in assay [9] and in assay [10] was “inactive” throughout.

Consider `[O]=[Cr](=[O])([OH])[O][Cr](=[O])(=[O])[OH]`, for which the Potency entry is “inactive and 39.8 µM (active) and 25.1 µM (active)” in [1]; 12.6 µM (active) and 20 µM (active) and 7.94 µM (active) in assay [2]; 10 µM (active) and 15.8 µM (active) and 6.31 µM (active) in assay [3]; 10 µM (active) and 15.8 µM (active) in [4]; 10 µM (active) and 12.6 µM (active) and 7.94 µM (active) in assay [5]; 15.8 µM (active) and 10 µM (active) in assay [6]. Moreover, the Potency was 10 µM (active) in assay [7]; 12.6 µM (active) in [8]; 12.6 µM (active) and 10 µM (active) in assay [9]; 12.6 µM (active) and 10 µM (active) in assay [10].

Regarding `C[C@H]1CC[C@@H]2[C@@H](C)[C@H]3[C@H](C[C@H]4[C@@H]5CC=C6CC(O[C@@H]7O[C@H](CO)[C@H](O)[C@H](O[C@@H]8O[C@H](CO)[C@@H](O)[C@H](O)[C@H]8O)[C@H]7O[C@H]7O[C@@H](C)[C@H](O)[C@@H](O)[C@H]7O)CC[C@]6(C)[C@H]5CC[C@]34C)N2C1` (some centres undefined), the Potency in [1] was 39.8 µM (active); in [3], 50.1 µM (active); in assay [5], 39.8 µM (active); in assay [6], 39.8 µM (active); in [8], 50.1 µM (active); in assay [9], 39.8 µM (active). Moreover, in [10], the Potency was 50.1 µM (active).

`O=C1C2CC=CCC2C(=O)N1SC(Cl)(Cl)Cl` (centres undefined): the Potency in [1] was 20 µM (active); in assay [2] it was 12.6 µM (active); in [3], 10 µM (active); in [4] it was 12.6 µM (active); in assay [5] it was 6.31 µM (active); in [6] it was 5.01 µM (active) and 6.31 µM (active). In addition, the Potency was 3.98 µM (active) in [7]; 3.16 µM (active) and 5.01 µM (active) in assay [8]; 3.98 µM (active) and 5.01 µM (active) in [9]; 3.98 µM (active) and 5.01 µM (active) in [10].

For `O=[N+]([O-])c1ccc(F)c([N+](=O)[O-])c1`, the Potency result in assay [1], in [2], in assay [3], in [4] and in [9] was “inactive” in each case.

Turning to `C[C@]12CCC(=O)C[C@@H]1CC[C@@H]1[C@@H]2CC[C@]2(C)[C@@H](O)CC[C@@H]12`, the Potency entry in [1], in assay [2], in assay [3], in [4], in assay [5] and in assay [6] was “inactive” each time. Besides, the Potency result in assay [7], in assay [8] and in [10] was “inactive” throughout.

Regarding `O=Cc1ccco1`, the Potency result in assay [1], in assay [2], in assay [3], in assay [4], in assay [5] and in assay [6] was “inactive” throughout. Also, the Potency entry in [7], in assay [8], in [9] and in assay [10] was “inactive” each time.

With `ClCC1CO1` (centres undefined), the Potency result in assay [1], in [2], in assay [3], in assay [5], in assay [6] and in assay [7] was “inactive” each time. The Potency result in assay [8], in assay [9] and in assay [10] was “inactive” each time.

For `O=C(O)C(Cl)(Cl)Cl`, the Potency result in assay [1], in assay [2], in assay [3], in assay [4], in assay [5] and in assay [6] was “inactive” throughout. Further, the Potency result in assay [7], in assay [8], in assay [9] and in [10] was “inactive” in each case.

Consider `O=C1C=CC(=O)C=C1`, for which the Potency entry in assay [1], in assay [2] and in assay [4] was “inactive” each time. The Potency is 50.1 µM (active) in assay [5]; 39.8 µM (active) in assay [6]; 31.6 µM (active) in assay [7]; 50.1 µM (active) in assay [8]; 50.1 µM (active) in assay [9]; 31.6 µM (active) in assay [10].

For the molecule `O=C/C=C/c1ccccc1`, the Potency result in [1], in [2], in [3], in assay [4], in [5] and in assay [6] was “inactive” in each case. The Potency entry in assay [7], in [8], in assay [9] and in assay [10] was “inactive” throughout.

Regarding `ClC=C(Cl)Cl`, the Potency entry in [1], in [2], in [3], in assay [4], in [5] and in [6] was “inactive” throughout. Besides, the Potency entry in assay [7], in assay [8], in assay [9] and in assay [10] was “inactive” each time.

Regarding `[O]=[Cd]`, the Potency entry in [1], in assay [2], in [3], in [4], in assay [5] and in assay [6] was “inactive” throughout. Also, the Potency entry in assay [7], in assay [8], in assay [9] and in assay [10] was “inactive” in each case.

Take `Oc1cc(Cl)c(Cl)cc1Cl`: the Potency entry in assay [1], in assay [2], in [3], in assay [4], in assay [5] and in assay [6] was “inactive” in each case. Moreover, the Potency entry in assay [7], in [8], in [9] and in assay [10] was “inactive” in each case.

As to `S=C=S`, the Potency result in assay [1], in [2], in [3], in [4], in assay [5] and in assay [6] was “inactive” each time. The Potency result in assay [7], in [8], in assay [9] and in assay [10] was “inactive” in each case.

Take `NNC(N)=O`: the Potency entry in [1], in assay [2], in [3], in assay [4], in assay [5] and in assay [6] was “inactive” throughout. In addition, the Potency entry in assay [7], in assay [8], in assay [9] and in assay [10] was “inactive” in each case.
